Tested on: Vero E6 infected with SARS-CoV-2
Experiment: inhibition of SARS-CoV-2 cytopathic effect; higher = more antiviral protection, active = above 15
Settings: 48 h

Measured: inhibition of SARS-CoV-2 cytopathic effect

Cc1ncc(OC[C@@]2(c3cccc(F)c3)C[C@H]2C(=O)Nc2ccc(F)cn2)c(C)n1 [lemborexant]
inactive: 1 nM -1.6% | 8.33 nM -1.02% | 100 nM -1.75% | 833.33 nM -4.61% | 10000 nM -1.06%

CCNC(=O)Nc1ccc(-c2nc3c(c(N4CCOC[C@@H]4C)n2)CCN(C2COC2)C3)cc1
inactive: 1 nM 0.65% | 8.33 nM -0.06% | 100 nM -0.8% | 833.33 nM 0.29% | 10000 nM -0.84%

CC[C@H](Nc1ncnc2[nH]cnc12)c1nc2cccc(F)c2c(=O)n1-c1ccccc1 [idelalisib]
inactive: 1 nM -1.64% | 8.33 nM 2.2% | 100 nM 1.98% | 833.33 nM 3.57% | 10000 nM -3.36%

C#C[C@]1(O)CC[C@H]2[C@@H]3CCC4=C(CCC(=O)C4)[C@H]3CC[C@@]21C [noretynodrel]
inactive: 1 nM 0.57% | 8.33 nM 0.96% | 100 nM 1.22% | 833.33 nM -5.6% | 10000 nM 0.57%

CN1[C@H]2C[C@H](OC(=O)[C@H](CO)c3ccccc3)C[C@@H]1[C@@H](O)C2 [anisodamine]
inactive: 1 nM 1.04% | 8.33 nM 2.56% | 100 nM 3.99% | 833.33 nM 5.76% | 10000 nM 3.66%

CNc1ncnc2c1ncn2[C@@H]1O[C@H](CO)[C@@H](O)[C@H]1O [N6-methyladenosine]
inactive: 1 nM 1.25% | 8.33 nM 1.97% | 100 nM -1.29% | 833.33 nM 0.63% | 10000 nM 2.03%

Source: the supplement of paper PMC13380429
